Compound activity from PubChem.
EPAC1 antag = antagonists of human EPAC1; EPAC1 GEF assay, Rap1b-BODIPY-GDP exchange fluorescence; O95398; 0.14% of 360,000 active; Potency, µM (titrated, usually from 115 µM), actives largely listed as inhibitors; also: nearly all actives have a fitted effect of over 50% in size
EPAC2 ag = EPAC2 (human) agonism. EPAC2 activation, biochemical qHTS; response scale: 100% = 6.5 mM cAMP response. Potency, µM (titrated, usually from 154 µM), usual class: activators. 0.079% of 360,000 active; also: nearly all actives have a fitted effect of over 50% in size
Target sequence (Q8WZA2 whole entry, looked up): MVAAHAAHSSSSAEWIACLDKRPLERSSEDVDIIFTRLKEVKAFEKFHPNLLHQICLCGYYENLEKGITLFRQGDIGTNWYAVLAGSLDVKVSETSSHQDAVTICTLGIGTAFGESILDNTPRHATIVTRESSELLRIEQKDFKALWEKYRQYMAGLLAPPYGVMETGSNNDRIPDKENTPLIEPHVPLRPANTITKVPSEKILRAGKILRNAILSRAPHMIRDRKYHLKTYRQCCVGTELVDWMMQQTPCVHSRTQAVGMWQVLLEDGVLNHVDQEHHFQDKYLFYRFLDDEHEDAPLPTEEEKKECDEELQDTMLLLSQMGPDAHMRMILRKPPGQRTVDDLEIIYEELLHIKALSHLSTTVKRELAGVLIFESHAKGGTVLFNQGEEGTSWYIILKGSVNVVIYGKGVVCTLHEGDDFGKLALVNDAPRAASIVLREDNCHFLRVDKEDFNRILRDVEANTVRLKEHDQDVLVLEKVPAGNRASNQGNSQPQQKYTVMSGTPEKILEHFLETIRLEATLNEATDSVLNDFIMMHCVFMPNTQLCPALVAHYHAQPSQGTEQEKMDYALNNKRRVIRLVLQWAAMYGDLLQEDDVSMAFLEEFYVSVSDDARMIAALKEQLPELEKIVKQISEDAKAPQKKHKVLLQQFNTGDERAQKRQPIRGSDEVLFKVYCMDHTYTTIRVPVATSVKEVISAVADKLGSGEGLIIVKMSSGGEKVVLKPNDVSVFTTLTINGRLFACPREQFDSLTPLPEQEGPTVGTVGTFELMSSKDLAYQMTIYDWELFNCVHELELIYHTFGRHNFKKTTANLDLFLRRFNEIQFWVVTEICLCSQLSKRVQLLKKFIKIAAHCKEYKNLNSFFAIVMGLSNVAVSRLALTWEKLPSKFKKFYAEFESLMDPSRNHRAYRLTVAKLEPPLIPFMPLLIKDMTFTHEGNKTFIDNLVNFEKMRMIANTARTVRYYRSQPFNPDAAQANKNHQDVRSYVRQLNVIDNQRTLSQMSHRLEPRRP
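Compounds were added across a concentration range to EPAC2 (100 nM), RAP1B-BODIPY-GDP (250 nM) and GDP (50 uM). After 5 min at room temperature, fluorescence was recorded at 5-min intervals for 30 min.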
EPAC1 ag = EPAC1 (human) agonism | 0.073% of 360,000 active | EPAC1 agonist qHTS, biochemical assay; response scale: 100% = response to 6.5 mM cAMP | Potency, µM (titrated, usually from 154 µM), actives largely listed as activators; also: nearly all actives have a fitted effect of over 60% in size
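Compounds were pinned as a concentration titration into mixtures of EPAC1 (100 nM), BODIPY-GDP-loaded Rap1B (250 nM) and GDP (50 uM). After 5 min at room temperature, fluorescence was followed for 30 min; activity was scaled to 6.5 mM cAMP.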
EPAC2 antagonist = antagonists of human EPAC2 | 0.18% of 360,000 active | Q8WZA2 | EPAC2 GEF exchange of Rap1B-BODIPY-GDP, fluorescence | AID 720708 | Potency, µM (series often up to 114 µM), actives largely listed as inhibitors; also: nearly all actives have a fitted effect of over 45% in size
USP1 inh = blocks the human USP1/UAF1 deubiquitinase complex. O94782. recombinant USP1/UAF1, Ub-Rhodamine cleavage fluorescence. Potency, µM (series often up to 57.1 µM), hits mostly inhibitors. 0.23% of 390,000 active. AID 743255; also: nearly all actives have a fitted effect of over 60% in size
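High-throughput fluorogenic screen: 1nM USP1/UAF1 complex, Ub-Rho substrate 150nM final, 50mM HEPES pH 7.8 with 0.5mM EDTA, 0.1 mg/ml BSA, 1mM TCEP and 0.01% Tween-20.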
Hits are given with their value. This is a sample that favours compounds with a hit; in the whole collection about 0.44% have one here. Calls follow the shape of the dose curve; as a rule, active = well fitted curve in the direction sought with a large enough effect; inconclusive = small, poorly fitted or top-dose-only effect, or another doubt; inactive = no such curve, though single readings can be large; an effect the other way counts as inactive or inconclusive.

What do the screens show for `COc1ccc(C2C(=O)N(C3CCC(C)CC3)CC(=O)N2C2CCCC2)cc1OC` (stereo not drawn)?
USP1 inh: inactive

How did CSc1c(C#N)c(N)nc2sc(C(=O)c3ccc(Cl)c(Cl)c3)c(N)c12 do in these assays?
EPAC1 antag: inactive; EPAC2 ag: inactive; EPAC1 ag: 100µM; EPAC2 antagonist: inactive; USP1 inh: inactive

What do the screens show for `O=C(NCc1ccccc1)c1c(Cl)nc(Cl)c(Cl)c1Cl`?
EPAC1 antag: inconclusive; EPAC2 ag: inactive; EPAC1 ag: inactive; EPAC2 antagonist: inactive; USP1 inh: inactive

Results for CC1=CCC[C@@H]2[C@@](C)(CC/C(C)=C/C(=O)O)[C@H](C)CC[C@@]12C ?
EPAC1 antag: inconclusive; EPAC2 ag: inactive; EPAC1 ag: inactive; EPAC2 antagonist: 31.6µM; USP1 inh: inconclusive

Results for COc1cc(NC(=O)Cn2cnc3sc(C)c(S(=O)(=O)N4CCC(C)CC4)c3c2=O)cc(OC)c1OC ?
USP1 inh: inactive

How did COc1cc(/C=N/NS(=O)(=O)c2ccc(C)c([N+](=O)[O-])c2)cc([N+](=O)[O-])c1O do in these assays?
EPAC1 antag: inactive; EPAC2 ag: inactive; EPAC1 ag: inactive; EPAC2 antagonist: inactive; USP1 inh: inactive

How did COC(=O)C1=CN(Cc2cccs2)C=C(C(=O)OC)C1c1cccc(O)c1 do in these assays?
EPAC1 antag: inactive; EPAC2 ag: inactive; EPAC1 ag: inactive; EPAC2 antagonist: 50.1µM; USP1 inh: inactive

Results for CCOC(=O)c1ccc2c(c1)N(C)C(=O)c1ccccc1S2 ?
EPAC1 antag: inactive; EPAC2 ag: inactive; EPAC1 ag: inactive; EPAC2 antagonist: inactive; USP1 inh: inactive

What do the screens show for `O=C(NCc1ccc(OC(F)(F)F)cc1)c1cccc2c1C(=O)c1ccc(N3CCCC3)cc1S2(=O)=O`?
EPAC1 antag: inactive; EPAC2 ag: 100µM; EPAC1 ag: inactive; EPAC2 antagonist: 79.4µM; USP1 inh: inactive

Results for CN1CCN(CCCN2c3ccccc3Sc3ccc(Cl)cc32)CC1 ?
EPAC1 antag: inactive; EPAC2 ag: inactive; EPAC1 ag: inactive; EPAC2 antagonist: 13µM; USP1 inh: inactive

Results for O=C(N/N=C/c1c(O)n(-c2ccccc2Cl)c(=O)c2ccccc12)C1COc2ccccc2O1 (stereo not drawn) ?
EPAC1 antag: 10µM; EPAC2 ag: inactive; EPAC1 ag: inactive; EPAC2 antagonist: inactive; USP1 inh: inactive

Results for Cc1[nH]n(-c2ncc(-c3ccc(Cl)cc3)s2)c(=O)c1C(c1ccc(Cl)cc1)C(C#N)C#N (stereo not drawn) ?
EPAC1 antag: 39.8µM; EPAC2 ag: inactive; EPAC1 ag: inactive; EPAC2 antagonist: inactive; USP1 inh: inactive

Results for COCCC(=O)N1CCC(Oc2ccc(C(=O)N3CCC(N(C)C)C3)cc2)CC1 (stereo not drawn) ?
EPAC1 antag: inactive; EPAC2 ag: inactive; EPAC1 ag: inactive; EPAC2 antagonist: inactive; USP1 inh: inactive

How did Nc1ccc(/C=C/C(=O)c2cccs2)cc1 do in these assays?
EPAC1 antag: inactive; EPAC2 ag: inactive; EPAC1 ag: inactive; EPAC2 antagonist: inactive; USP1 inh: 25.1µM

How did O=C(Nc1ccccc1Cl)c1cc(C2CCCCN2C(=O)c2ccccc2)on1 (stereo not drawn) do in these assays?
EPAC1 antag: inactive; EPAC2 ag: inactive; EPAC1 ag: inactive; EPAC2 antagonist: inactive

How did CNc1snc(C)c1C(=O)OCC(=O)Nc1ccc(C)cc1F do in these assays?
EPAC1 antag: inactive; EPAC2 ag: inactive; EPAC1 ag: 56µM; EPAC2 antagonist: inactive; USP1 inh: inactive

Results for COc1ccc(C(NC(=O)C2CCN(CCCOc3ccccc3)CC2)c2cccs2)cc1 (stereo not drawn) ?
EPAC1 antag: inconclusive; EPAC2 ag: inactive; EPAC1 ag: inactive; EPAC2 antagonist: inactive

What do the screens show for `Nc1ccccc1S(=O)(=O)c1ccccc1N`?
EPAC1 antag: inactive; EPAC2 ag: inactive; EPAC1 ag: inactive; EPAC2 antagonist: inactive; USP1 inh: inactive

What do the screens show for `Cn1c2nc(=O)n(-c3ccccc3)c(=O)c-2nc2c1CCCC2`?
EPAC1 antag: inactive; EPAC2 ag: inactive; EPAC1 ag: inconclusive; EPAC2 antagonist: inactive; USP1 inh: 14.1µM

What do the screens show for `O=C(O)c1ccc(NC2=C(n3nnc4ccccc43)C(=O)c3ccccc3C2=O)cc1`?
EPAC1 antag: inactive; EPAC2 ag: inactive; EPAC1 ag: inactive; EPAC2 antagonist: inactive; USP1 inh: 15.8µM

How did CCCn1c(=O)n(C)c(=O)c2c(SCC(=O)NCc3ccco3)nc(C3CC3)nc21 do in these assays?
EPAC1 antag: inactive; EPAC2 ag: 10µM; EPAC1 ag: inactive; EPAC2 antagonist: inactive; USP1 inh: inactive

Results for O=C1C=C(Nc2ccccc2)c2ccccc2C1=O ?
EPAC1 antag: inactive; EPAC2 ag: inactive; EPAC1 ag: inactive; EPAC2 antagonist: inactive; USP1 inh: 13µM

How did COc1cc(/C=C(\C#N)c2nc3ccccc3s2)cc([N+](=O)[O-])c1O do in these assays?
EPAC1 antag: 79µM; EPAC2 ag: inactive; EPAC1 ag: inactive; EPAC2 antagonist: inconclusive; USP1 inh: inactive

How did CC1CN(C(=O)CCC(=O)NCc2ccccc2)c2ccccc2S1 (stereo not drawn) do in these assays?
EPAC1 antag: inactive; EPAC2 ag: inactive; EPAC1 ag: inactive; EPAC2 antagonist: 50µM; USP1 inh: inactive

How did NC(=O)Cc1ccc(C(=O)c2ccc(Cl)cc2Cl)s1 do in these assays?
EPAC1 antag: inactive; EPAC2 ag: inactive; EPAC1 ag: inactive; EPAC2 antagonist: inactive; USP1 inh: inactive

How did Cc1ccc(/C=C2\S/C(=N/S(=O)(=O)c3cccs3)NC2=O)cc1 do in these assays?
EPAC1 antag: 39.8µM; EPAC2 ag: inactive; EPAC1 ag: inactive; EPAC2 antagonist: inconclusive; USP1 inh: inconclusive

How did CCCN1C(=O)/C(=C\C=C2\N(CC)c3ccccc3C2(C)C)SC1=S do in these assays?
EPAC1 antag: inactive; EPAC2 ag: inactive; EPAC1 ag: inactive; EPAC2 antagonist: inactive; USP1 inh: inconclusive

How did O=C(NCCS(=O)(=O)N1CCN(c2cccc(Cl)c2)CC1)c1ccc2c(c1)OCO2 do in these assays?
EPAC1 antag: inactive; EPAC2 ag: inactive; EPAC1 ag: 35µM; EPAC2 antagonist: inactive; USP1 inh: inactive

Results for Cc1cc(C)n(-c2ccc(C(=O)N3CCN(S(=O)(=O)c4ccc(Cl)cc4)CC3)cc2)n1 ?
EPAC1 antag: inactive; EPAC2 ag: inactive; EPAC1 ag: inactive; EPAC2 antagonist: inactive; USP1 inh: inactive

What do the screens show for `CCOC(=O)C1=NOC2C3CC(C12)C1C(=O)N(CCc2ccc(OC)c(OC)c2)C(=O)C31` (stereo not drawn)?
EPAC1 antag: inactive; EPAC2 ag: inactive; EPAC1 ag: inactive; EPAC2 antagonist: inactive; USP1 inh: inactive

Results for CC(C)(C)NC(=O)NC(=O)CN1CCN(S(=O)(=O)c2ccc3c(c2)CCCC3)CC1 ?
EPAC1 antag: inactive; EPAC2 ag: inactive; EPAC1 ag: 56µM; EPAC2 antagonist: inactive; USP1 inh: inactive
